These results are taken from PubChem BioAssay.

For experiment [1], the system named is Wnt5a (protein binding on small-molecule microarray). Put plainly: small molecules binding Wnt5a protein – biophysical, small-molecule microarray, 635/667 nm fluorescence, primary screen (AID 1142).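 Also: fluorescence read at 667 nm with signal to noise per printed feature.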 Conditions: 635 nm fluorescence, higher = more signal.
Experiment [2] in a line: ATP-based viability of Huh7 replicon cells – cell-based, CellTiter-Glo luminescence, basal, 48 h, cytotoxicity control for HCV replication inhibitor project, primary screen (AID 1143).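 Also: Huh7 hepatoma cells carrying a hepatitis C replication reporter with no stimulus; test concentration not given here.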 Conditions: higher = more signal, called active from +8 up or from −8 down.
The nature of experiment [3]: basal CRE-LacZ reporter activity in PC12 – cell-based, unstimulated, primary screen (AID 1145). Conditions: no forskolin, luminescence, 4.5 h, higher = more signal, called active from +8 up or from −8 down.
Experiment [4] is described as follows: forskolin-driven CRE-LacZ activity in PC12 – cell-based, CRE-LacZ reporter, forskolin-stimulated, primary screen (AID 1146).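 Also: PC12 cells with 6xCRE LacZ reporter stimulated by forskolin 10 µM; beta-galactosidase reporter signal reflecting CREB driven transcription.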 As to conditions: luminescence, 4.5 h, higher = more signal, called active from +8 up or from −8 down.
Experiment [5] deals with Streptavidin (Streptomyces avidinii) (UniProt P22629). Put plainly: compounds binding control protein streptavidin – biophysical, small-molecule microarray, 635/667 nm fluorescence, artefact control for SMM compound annotation, primary screen (AID 1147).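 Also: signal reflects streptavidin binding to arrayed compounds as a control protein.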 As to conditions: higher = more signal.
Chain of Streptavidin (Streptomyces avidinii) (P22629 whole entry, looked up): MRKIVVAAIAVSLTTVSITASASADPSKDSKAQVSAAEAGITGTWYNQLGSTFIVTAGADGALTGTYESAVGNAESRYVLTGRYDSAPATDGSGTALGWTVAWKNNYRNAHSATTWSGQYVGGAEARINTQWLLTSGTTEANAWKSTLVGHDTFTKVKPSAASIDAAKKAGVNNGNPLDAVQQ
Experiment [6] in a line: probe aInhba binding on compound microarray – biochemical, small-molecule microarray, 635/667 nm fluorescence, primary screen (AID 1148).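 Also: score merges 667nm spot fluorescence with signal-to-noise for antibody binding to printed compounds.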 Conditions: higher = more signal.
Experiment [7] addresses Torsin-1A (Homo sapiens) (UniProt O14656). Put plainly: TOR1A wild-type binding on microarray – cell lysate, small-molecule microarray, lysate, 635/667 nm, primary screen (AID 1149). Conditions: COS7 hTOR1A-WT lysate, 635 nm fluorescence, higher = more signal.
Experiment [8] has the same target. Put plainly: torsin A mutant lysate binding on microarrays – cell lysate, small-molecule microarray, COS7 lysate, 635/667 nm fluorescence, primary screen (AID 1150).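 Also: score pools 667 nm emission and signal to noise measuring lysate protein binding.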 Conditions: COS7 hTOR1A mutant lysate, 635 nm fluorescence, higher = more signal.
In experiment [9] the test system is Sonic hedgehog protein (Shh). The experiment is described as follows: Sonic hedgehog microarray binding compounds – biochemical, small-molecule microarray, 635/667 nm fluorescence, primary screen (AID 1151).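 Also: Shh protein binding to compounds spotted on small-molecule microarray slides; score combines spot fluorescence intensity with signal-to-noise across triplicate slides.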 Conditions: 635 nm fluorescence, higher = more signal.
A short description of experiment [10]: optical density shifts of acrAB sulA E. coli – strain DRC41, OD650, 48 h, E. coli filamentation inducer project, primary screen (AID 1152).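 Also: E. coli MC1000 strain DRC41 lacking acrAB efflux pump and sulA.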 Conditions: higher = more signal, called active from +8 up or from −8 down.
The nature of experiment [11]: probe aLefty1 binding on compound microarray – biochemical, small-molecule microarray, 635/667 nm fluorescence, primary screen (AID 1153).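 Also: score merges spot fluorescence with signal-to-noise ratio from the scanned slide images.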 As to conditions: higher = more signal.
The nature of experiment [12]: plasmodial surface anion channel blockers, osmotic lysis – cell-based, P. falciparum Indochina, OD700, 1 h, primary screen (AID 1154). Conditions: P. falciparum Indochina infected RBC osmotic lysis, higher = more signal, called active from +8 up or from −8 down.
A short description of experiment [13]: plasmodial surface anion channel blockers, osmotic lysis – cell-based, P. falciparum Indochina, OD700, 2 h, primary screen (AID 1155).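 Also: lysis reports solute entry through the parasite surface anion channel PSAC.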 Conditions: P. falciparum Indochina infected erythrocytes, higher = more signal, called active from +8 up or from −8 down.
The nature of experiment [14]: changes in parasitized red cell lysis, either direction – P. falciparum Indochina, OD700, 3 h, PSAC antagonist project, primary screen (AID 1156). Conditions: P. falciparum-infected erythrocytes, osmotic lysis, higher = more signal, called active from +8 up or from −8 down.
The nature of experiment [15]: plasmodial surface anion channel blockers, osmotic lysis – cell-based, P. falciparum Indochina, OD700, 18 h, primary screen (AID 1157). Conditions: P. falciparum Indochina infected erythrocytes, osmotic lysis OD700, 18 h; higher = more signal, called active from +8 up or from −8 down.
Experiment [16] can be described thus: S6 kinase pathway phospho-S6 level changes – cell-based, A549, cytoblot, luminescence, serum-stimulated, primary screen (AID 1158).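 Also: serum-stimulated A549 lung adenocarcinoma cells; signal is phosphorylated S6 detected by cytoblot immunostaining with HRP secondary.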 As to conditions: 5 h, higher = more signal.
Experiment [17] concerns the target NADPH oxidase 2 (Homo sapiens) (UniProt P04839). Put plainly: compounds shifting NOX2 Amplex Red fluorescence – cell-based, HEK293-NOX2, PMA-stimulated, NOX inhibitor project, primary screen (AID 1159). Also: test concentration not given here. As to conditions: 45 min, higher = more signal, called active from +8 up or from −8 down.
Experiment [18] concerns the target NADPH oxidase 4 (Homo sapiens) (UniProt Q9NPH5). The experiment is described as follows: compounds shifting NOX4 Amplex Red fluorescence – cell-based, HEK293-NOX4, tetracycline-induced, NOX inhibitor project, primary screen (AID 1160). As to conditions: HEK293-NOX4, Amplex Red H2O2 fluorescence, 45 min; higher = more signal, called active from +8 up or from −8 down.

The target of experiment [19] is NADPH oxidase 5 (Homo sapiens) (UniProt Q96PH1). Put plainly: compounds shifting NOX5 Amplex Red fluorescence – cell-based, HEK293-NOX5, NOX inhibitor project, primary screen (AID 1161). As to conditions: HEK293-NOX5, ionomycin, 45 min, higher = more signal.
Chain of NADPH oxidase 5 (Homo sapiens) (Q96PH1 whole entry, looked up): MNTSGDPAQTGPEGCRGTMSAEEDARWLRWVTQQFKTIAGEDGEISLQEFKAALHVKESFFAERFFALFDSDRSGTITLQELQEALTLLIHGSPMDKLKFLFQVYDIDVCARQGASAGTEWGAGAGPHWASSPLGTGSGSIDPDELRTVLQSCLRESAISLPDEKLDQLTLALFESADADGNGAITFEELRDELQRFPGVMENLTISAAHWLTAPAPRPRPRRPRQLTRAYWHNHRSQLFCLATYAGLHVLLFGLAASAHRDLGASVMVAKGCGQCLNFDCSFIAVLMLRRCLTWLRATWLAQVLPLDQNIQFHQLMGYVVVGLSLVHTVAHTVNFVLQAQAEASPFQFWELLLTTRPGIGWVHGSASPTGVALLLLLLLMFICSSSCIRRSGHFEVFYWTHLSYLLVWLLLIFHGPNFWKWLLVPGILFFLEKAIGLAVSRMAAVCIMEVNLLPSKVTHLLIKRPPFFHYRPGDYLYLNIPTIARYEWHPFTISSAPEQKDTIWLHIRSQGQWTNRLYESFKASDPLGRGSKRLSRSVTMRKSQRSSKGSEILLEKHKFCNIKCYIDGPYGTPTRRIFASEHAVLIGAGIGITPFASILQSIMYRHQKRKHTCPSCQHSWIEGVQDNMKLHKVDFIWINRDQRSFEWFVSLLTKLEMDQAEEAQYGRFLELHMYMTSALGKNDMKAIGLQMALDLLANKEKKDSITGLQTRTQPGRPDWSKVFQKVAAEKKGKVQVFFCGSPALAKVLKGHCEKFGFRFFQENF
A short description of experiment [20]: compound effects on lung adenocarcinoma cell viability – A549, calcein-AM fluorescence, 48 h, basal, profiling panel (AID 1162). Also: test concentration not given here. As to conditions: higher = more signal.

Activity calls are given as the source filed them.

Chain of NADPH oxidase 2 (Homo sapiens) (P04839 whole entry, looked up): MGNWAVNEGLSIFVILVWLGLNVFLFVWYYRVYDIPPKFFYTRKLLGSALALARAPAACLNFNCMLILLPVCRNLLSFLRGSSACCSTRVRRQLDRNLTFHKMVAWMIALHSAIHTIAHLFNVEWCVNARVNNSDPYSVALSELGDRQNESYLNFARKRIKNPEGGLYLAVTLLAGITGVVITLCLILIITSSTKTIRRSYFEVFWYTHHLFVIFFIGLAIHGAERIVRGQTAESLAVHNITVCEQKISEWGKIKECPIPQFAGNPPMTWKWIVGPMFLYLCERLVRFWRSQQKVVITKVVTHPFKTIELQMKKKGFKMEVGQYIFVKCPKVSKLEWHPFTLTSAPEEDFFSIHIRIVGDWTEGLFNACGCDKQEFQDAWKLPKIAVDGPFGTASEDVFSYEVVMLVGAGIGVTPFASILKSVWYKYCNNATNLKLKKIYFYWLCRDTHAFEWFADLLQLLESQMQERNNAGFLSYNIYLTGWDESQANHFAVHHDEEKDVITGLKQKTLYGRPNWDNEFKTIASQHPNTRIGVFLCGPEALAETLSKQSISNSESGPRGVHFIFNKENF
Chain of Torsin-1A (Homo sapiens) (O14656 whole entry, looked up): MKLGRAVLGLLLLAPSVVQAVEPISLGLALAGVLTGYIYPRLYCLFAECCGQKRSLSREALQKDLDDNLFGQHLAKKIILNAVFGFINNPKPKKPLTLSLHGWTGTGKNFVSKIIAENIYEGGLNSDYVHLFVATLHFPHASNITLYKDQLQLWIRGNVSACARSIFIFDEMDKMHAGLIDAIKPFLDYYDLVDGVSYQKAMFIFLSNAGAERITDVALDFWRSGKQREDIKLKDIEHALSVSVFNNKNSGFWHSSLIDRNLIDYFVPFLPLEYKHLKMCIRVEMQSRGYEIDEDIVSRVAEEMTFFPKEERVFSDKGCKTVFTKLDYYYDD
Chain of NADPH oxidase 4 (Homo sapiens) (Q9NPH5 whole entry, looked up): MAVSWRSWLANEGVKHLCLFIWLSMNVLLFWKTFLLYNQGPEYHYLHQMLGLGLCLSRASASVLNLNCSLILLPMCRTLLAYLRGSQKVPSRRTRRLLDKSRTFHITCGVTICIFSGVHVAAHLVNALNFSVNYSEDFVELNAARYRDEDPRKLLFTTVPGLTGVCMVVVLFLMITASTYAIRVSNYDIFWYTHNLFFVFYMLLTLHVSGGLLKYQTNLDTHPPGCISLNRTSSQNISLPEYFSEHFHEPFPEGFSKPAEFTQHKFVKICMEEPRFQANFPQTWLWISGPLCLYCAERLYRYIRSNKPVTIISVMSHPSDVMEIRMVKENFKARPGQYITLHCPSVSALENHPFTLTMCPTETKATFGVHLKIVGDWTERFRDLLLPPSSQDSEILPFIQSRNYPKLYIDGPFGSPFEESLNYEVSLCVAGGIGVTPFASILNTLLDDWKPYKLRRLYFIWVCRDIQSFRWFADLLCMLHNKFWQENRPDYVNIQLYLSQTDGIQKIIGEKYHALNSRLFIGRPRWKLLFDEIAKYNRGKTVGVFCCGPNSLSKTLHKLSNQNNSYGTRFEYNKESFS

`C=CCC(OC(C)=O)[C@@H]1[C@@H](N(Cc2cccc3ccccc23)C(=O)Cc2ccc(OC)cc2)c2cc(OCCCO)ccc2N1C(=O)Cc1ccc(OC)cc1` (stereo not given in full): the composite z-score was -0.143 in experiment [1]; 0.131 in experiment [5]; -0.0986 in experiment [6]; 0.271 in experiment [7]; -0.482 in [8]; 0.0188 in experiment [9]. In experiment [11], this compound displayed a composite z-score of 0.051. Further, the z-score in [2] is -0.627 (inactive); in experiment [3], 1.78 (inactive); in experiment [4], -1.2 (inactive); in [10], 2.17 (inactive); in experiment [12], 1.62 (inactive); in experiment [13] it was 0.317 (inactive). Also, the z-score in experiment [14] was 0.119 (inactive); in experiment [15], 0.506 (inactive); in [16], 0.623; in experiment [17], 0.459 (inactive); in experiment [18], -0.451 (inactive); in experiment [19], 2.4. Also, the z-score in experiment [20] was 1.25.

With `CC(C)N1C(=O)c2ccccc2[C@@H](C(=O)NCc2ccccc2)[C@@H]1c1ccc(CO)cc1`, the composite z-score in experiment [1] was 0.0422; in experiment [5], -1.17; in experiment [6], -0.206; in experiment [7], 0.81; in experiment [8], 0.436; in experiment [9], -0.49. The compound also came in with a composite z-score in experiment [11] of -0.15. The z-score in [2] was -0.144 (inactive); in [3], 0.0279 (inactive); in experiment [4], -0.659 (inactive); in experiment [10], 1.12 (inactive); in [12], 2.59 (inactive); in experiment [13], 0.425 (inactive). The z-score in [14] was 0.884 (inactive); in [15] it was 0.818 (inactive); in experiment [16], 0.325; in experiment [17], -0.00885 (inactive); in [18], 0.454 (inactive); in experiment [19], -0.101. Further, the z-score in experiment [20] was 0.538.

For the compound `COCCCN1C(=O)[C@@]2(Cc3ccccc31)c1ccccc1C(=O)N(Cc1ccccc1Cl)[C@H]2c1ccc(CO)cc1`, the composite z-score in [1] is 0; in [5], -0.733; in experiment [6], -0.108; in experiment [7] it was -0.471; in [8] it was 0.0439; in [9], 0.0161. In addition, the composite z-score in experiment [11] is 0.0053. For the same compound, the z-score in experiment [2] is -1.33 (inactive); in experiment [3] it was -0.179 (inactive); in [4], -0.415 (inactive); in experiment [10], 3.46 (inactive); in experiment [12], 0.399 (inactive); in [13] it was -0.277 (inactive). The z-score in [14] is -0.992 (inactive); in experiment [15], -0.85 (inactive); in experiment [16], 1.34; in experiment [17], -2.48 (inactive); in [18] it was 0.163 (inactive); in [19] it was 1.65. Further, in experiment [20], the z-score was 1.54.

With `CCOC(=O)C[C@H]1[C@H](OC(=O)Cc2ccc3c(c2)OCO3)[C@@H](NC(=O)c2ccc3ccccc3c2)c2cc(OCCCO)ccc2N1C(=O)c1ccc2ccccc2n1`, the composite z-score in [1] turned out to be 0.0364; in experiment [5], 0.398; in experiment [6], 0.219; in [7], 0.0253; in experiment [8], 0.107; in experiment [9], 0.555. For the same compound, in experiment [11], the composite z-score came out at 0.169. Besides, the z-score was -2.81 (inactive) in [2]; 7.41 (inactive) in [3]; -1.37 (inactive) in [4]; 0.869 (inactive) in experiment [10]; 11.8 (active) in experiment [12]; 1.44 (inactive) in [13]. Also, the z-score in experiment [14] was -0.859 (inactive); in experiment [15], 0.0679 (inactive); in [16], 1.49; in [17] it was 0.0194 (inactive); in [18] it was -0.0398 (inactive); in [19], -3.84. Moreover, the z-score in experiment [20] was 3.85.
